# Bioassay records from PubChem BioAssay.
# Shown are actives, neighbours in structure and some others; about 2.4% of the full set was active somewhere.
# D2 ag-1: human D2 receptor agonism in beta-arrestin assay; actives 0.084% (n = 360,000); DiscoveRx PathHunter D2 beta-arrestin, luminescence, 90 min; 100% = 57 uM dopamine signal; activation, % (test concentration not listed); P14416; in the data active = activation above about 40%; inconclusive = between about 15% and that limit
# Target sequence (P14416 whole entry, looked up): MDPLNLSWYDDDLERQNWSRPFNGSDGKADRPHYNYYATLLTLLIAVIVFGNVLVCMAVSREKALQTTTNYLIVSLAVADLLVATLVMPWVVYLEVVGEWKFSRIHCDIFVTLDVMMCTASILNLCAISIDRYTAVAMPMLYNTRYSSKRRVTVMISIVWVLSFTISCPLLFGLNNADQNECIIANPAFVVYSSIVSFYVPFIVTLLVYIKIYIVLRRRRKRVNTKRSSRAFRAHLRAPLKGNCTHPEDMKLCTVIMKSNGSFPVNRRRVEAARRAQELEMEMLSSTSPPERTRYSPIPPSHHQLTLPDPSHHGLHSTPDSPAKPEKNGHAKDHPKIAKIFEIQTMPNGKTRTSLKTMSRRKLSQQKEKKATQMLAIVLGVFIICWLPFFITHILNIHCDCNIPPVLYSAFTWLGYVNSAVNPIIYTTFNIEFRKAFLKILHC
#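 DiscoveRx PathHunter D2 beta-arrestin cells (2,100/well) attached overnight, then compound-stimulated 90 min at 37 C in HBSS/10 mM HEPES/0.1% Tween-20 buffer; beta-galactosidase complementation read by luminescence after 1 h at ambient temperature. Dopamine 57 uM final (EC100) as control.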
# D2 PAM-1: positively modulates the human D2 dopamine receptor allosterically; P14416; HEK293 T-REx D2, calcium flux, EC20 dopamine potentiation; potentiation, % at 10 µM; actives 0.34% (n = 340,000); AID 485347;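 active = potentiation over 3 SD above the plate norm, cut at about 30% in these data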
#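 Primary screen. Calcium kinetics in induced HEK293 T-REx D2 cells: compound pre-addition 180 s, EC20 dopamine, 180 s more.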
# D2 ag-2: activates the human D2 dopamine receptor. HEK293 T-REx D2 cells, calcium flux agonist mode. activation, % at 2 µM. actives 0.53% (n = 340,000). AID 485358;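 active = activation over 3 SD above normal in the single-dose calcium agonist read, cut at about 30% in these data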
#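 Agonism scored from kinetic calcium signal (1 read/sec, 180 s) following compound pin transfer, after a 10 s baseline. Cells: HEK293 Trex line expressing inducible D2 receptor coupled to calcium, dye-loaded after overnight culture at 30 C.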
# D2 PAM-2: positive allosteric modulators of human D2 dopamine receptor; P14416; DiscoveRx D2 beta-arrestin cells, luminescence, 90 min; 100% = 57 uM dopamine signal; potentiation, % (no concentration beside the values); actives 0.23% (n = 360,000); AID 624464; in the data active = potentiation above about 50%; inconclusive = mostly about 30% to 49%
#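 PathHunter D2 cells, attached overnight at 37 deg C, received compound in DMSO plus dopamine at EC20 (50 nM final) for 90 min at 37 deg C. Beta-arrestin recruitment was read as luminescence after 1 h with detection reagent at ambient temperature.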
# D2 antag: antagonizes the human D2 dopamine receptor; actives 2% (n = 340,000); P14416; AID 485344; HEK293 TREx D2 cells, calcium flux, dopamine EC80; inhibition, % at 10 µM; in the data active = inhibition above about 30%; inactive = below that, where a call was filed
#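 Measurement of antagonist activity uses fluorescent calcium dye in inducible HEK293 T-REx D2 cells: 10 s baseline, compound addition with 180 s read, EC80 dopamine addition with a further 180 s read.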
# Numbers stand for hits; n = inactive; u = inconclusive; x = no result shown.
SMILES,D2 ag-1,D2 PAM-1,D2 ag-2,D2 PAM-2,D2 antag
COc1c(O)c(O)c2oc(-c3ccccc3)cc(=O)c2c1OC,n,n,n,u,n
CCc1noc(C)c1C(=O)NNC(=O)c1ccc(Br)cc1,n,n,n,n,37
CC(C)(C)c1ccc(C(=O)Nc2ccccc2C(=O)OCc2cc(=O)n3ccsc3n2)cc1,x,n,n,x,x
Cc1oc(-c2cccc(Cl)c2)nc1CSCC(=O)NCc1ccccc1Cl,x,n,n,x,x
COc1cc2c(cc1NC(=O)CN1CCN(S(=O)(=O)c3ccc(C)cc3)CC1)oc1ccccc12,n,n,n,n,41.8
COc1ccccc1CCNC(=O)Cn1ccc2cc(S(=O)(=O)N3CCC(C)CC3)ccc21,n,34,n,n,n
Cc1ccc(S(=O)(=O)CCSc2nc(C)cc(C)c2C#N)cc1,n,33,n,n,n
Nc1cccc(C(=O)OCC(=O)Nc2cccc3c2C(=O)c2ccccc2C3=O)c1,u,n,n,60,n
CC(C)(C)c1ccc(-c2noc(CCC(=O)Nc3cccnc3)n2)cc1,n,n,n,n,36
O=[N+]([O-])c1nn(-c2ccc3c(c2)OCCO3)n(O)c1=NC1CCCCCC1,u,n,n,85.3,n
Cn1c(CSCc2ccc(Cl)c(Cl)c2)nnc1SCC(=O)Nc1nccs1,u,n,n,69.6,n
COc1ccccc1Cn1cc(C(=O)c2ccc(C)cc2)c(=O)c2cc3c(cc21)OCCO3,x,n,n,x,x
COc1ccccc1N1CCN(C2CCN(C(=O)c3cccc(F)c3)CC2)CC1,n,n,n,n,n
COc1ccc(S(=O)(=O)N2CCN(C(=O)c3oc4ccccc4c3C)CC2)cc1,n,n,n,n,n
Cc1ccc(NC(=O)c2ccc(NC(=O)N3CCSc4ncccc43)cc2)c(Cl)c1,x,n,x,x,x
COc1ccc(Cl)cc1NC(=O)C(=O)NCc1ccc(Cl)cc1,x,n,x,x,x
CC1(C)Cc2c(sc(/N=C/N3CCCCCC3)c2C#N)C(C)(C)N1,n,n,n,n,n
N#Cc1ccc(CSc2nc(N)cc(=O)[nH]2)cc1,n,n,n,n,n
COc1cc(Cl)c(C)cc1NC(=O)CC1SC(N2CCOCC2)=NC1=O (stereo not drawn),n,n,n,n,99
Cc1c(Cl)cccc1NC(=O)N1CCN(C(=O)c2ccco2)CC1,n,n,31,n,n
Cn1c(=O)c2ccccc2n(Cc2ccccc2Cl)c1=O,n,n,n,n,34
Cc1onc(-c2ccccc2Cl)c1C(=O)NCCCN1CCOCC1,n,n,n,n,n
Cc1cc(NC(=S)N(CCN2CCCCC2)Cc2ccco2)ccc1Cl,n,n,n,n,35
O=C(Nc1ccc(NC(=O)c2ccc([N+](=O)[O-])o2)cc1Cl)c1ccco1,n,n,n,n,40
O=C(Nc1ccccc1)c1ccc2snnc2c1,n,n,n,n,n
SMILES,D2 ag-1,D2 PAM-1,D2 ag-2,D2 PAM-2,D2 antag
O=C(NCc1cccnc1)Nc1cccc(C(F)(F)F)c1,n,n,n,n,n
CC(C)(C)OC(=O)N1CCC(CNC(=O)c2ccc(F)cc2F)CC1,n,n,n,n,n
CCOC(=O)c1c(C)oc2ncnc(N3CCN(c4ccccc4OC)CC3)c12,x,n,n,x,x
Cc1ccc(-c2c3c(nc4sc(C(N)=O)c(N)c24)CCCC3)o1,n,n,30.8,n,n
O=C(COc1ccc(Br)cc1)NCC1COc2ccccc2O1 (stereo not drawn),n,n,n,n,33
O=C(c1ccc(=O)[nH]c1)N1CCN(S(=O)(=O)c2ccccc2)CC1,n,n,n,n,31
CCCCOc1ccc(C(=O)NCC(=O)N2CCN(C/C=C/c3ccccc3)CC2)cc1,n,x,x,n,x
NC1=NC[C@H](Cc2ccc(O)cc2)N1CCc1cccc(F)c1,n,n,n,n,39
COc1cc(C2c3c(-c4ccccc4)n[nH]c3C(=O)N2c2ccccc2)ccc1O (stereo not drawn),n,n,n,51.7,n
O=C(CSc1ccccc1)Nc1ccc2c(c1)OCCO2,n,n,n,n,n
CC(C)COP(=O)(OCC(C)C)C(O)c1ccc(F)cc1 (stereo not drawn),n,n,n,n,n
Cc1nc2sc(C(c3ccccc3)N3CCN(C)CC3)c(O)n2n1 (stereo not drawn),n,n,n,n,47
CC(=O)N1CCN(C(C)=O)C1c1ccccc1,n,n,n,n,n
CCN(CC)CCN(C(=O)c1ccc2c(c1)CCCC2)c1nc2ccc(C)cc2s1,n,n,n,n,46
Cc1cccc(Nc2nnc(-c3ccc(C)c(S(=O)(=O)N4CCN(C)CC4)c3)c3ccccc23)c1,x,n,n,x,x
Cc1ccc(Cn2cc(S(=O)(=O)c3ccc(C(C)C)cc3)c(=O)c3cc4c(cc32)OCO4)cc1,n,n,n,n,36
CCOC(=O)c1c(C)oc2nc(C)nc(NCC3CCN(Cc4ccc(Cl)cc4)CC3)c12,x,n,n,x,x
Cn1cc(S(=O)(=O)N2CCN(c3ccccc3F)CC2)c(=O)n(C)c1=O,n,n,n,n,32
O=C(CCN1C(=O)CSc2ccccc21)Nc1cccc(C(F)(F)F)c1,n,n,n,n,n
COc1cccc(N2CCN(C(=O)CCCn3c(=O)[nH]c4ccc(Br)cc4c3=O)CC2)c1,x,n,n,x,x
Cn1c(=O)c([N+](=O)[O-])c(NCCc2ccccc2)c2ccccc21,n,n,n,n,38
Cc1cc(C)cc(NC(=O)C2CCN(S(=O)(=O)c3ccc4[nH]c(=O)ccc4c3)CC2)c1,n,n,n,n,31
COC(=O)C1=C(C(=O)c2ccc(C)cc2)C(c2ccc(OC)c(OC)c2)n2nnnc2N1 (stereo not drawn),n,n,n,n,33
Cc1ccc(NC(=O)NCCN2CCCCC2)cc1Cl,n,n,n,n,n
Cc1c(NC(=O)c2ccc(C(C)(C)C)cc2)cccc1[N+](=O)[O-],n,n,n,n,n
SMILES,D2 ag-1,D2 PAM-1,D2 ag-2,D2 PAM-2,D2 antag
CCOc1ccc2[nH]c(=O)c(CN(CCO)Cc3nnnn3CCc3ccccc3)cc2c1,n,n,n,n,39
CCOC(=O)c1[nH]c(C)c(CCC(=O)Nc2c(C)cc(C)cc2C)c1C,x,n,n,x,x
O=C(ONC1=NCCCCC1)c1c(F)cccc1F,u,n,n,65.1,n
O=C(NCCc1ccccc1)c1ccc(-c2ccccc2Cl)o1,n,n,n,n,30
O=C(CC12CC3CC(CC(C3)C1)C2)NCC(c1ccc(F)cc1)N1CCOCC1 (stereo not drawn),n,n,n,n,40
O=C(NN1CCN(Cc2ccccc2)CC1)c1ccc(Cl)cc1,n,n,n,n,67.1
COc1ccccc1-c1ccc(/C=C2\C=CC(=O)O2)o1,n,n,66.3,n,n
CCOC(=O)c1sc(NC(=O)CSc2n[nH]c(-c3ccc(Cl)cc3Cl)n2)c(C#N)c1C,n,31,n,n,n
Cc1ccc2c(c1)C1CN(C)CCC1N2S(=O)(=O)c1ccc(C#N)cc1 (stereo not drawn),n,n,n,n,39.5
